Bioassay records: PubChem BioAssay, National Center for Advancing Translational Sciences (NCATS)
Shown are actives, neighbours in structure and some others; about 9.4% of the full set was active somewhere.
Rab9 prom act – activates the Rab9 promoter; Huh7 Rab9 promoter-luciferase reporter, luminescence, 24 h; hit rate 2.8% among 320,000; AID 485297; Potency, µM (highest dose often 9.22 µM), for inactives: at the highest dose activation, negative = inhibition, hits mostly activators; also: % of control where 0% means no effect; nearly all actives have a fitted effect of over 60% in size
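Rab9 promoter-driven luciferase in stably transfected Huh7 cells; 1500 cells/well rested 2 h, exposed to compound in DMSO for 24 h at 37 °C, 5% CO2. Luminescence read 10 min after adding luciferase reagent at ambient temperature.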
FLuc modulator – counter-screen for miR-21 project: firefly luciferase inhibitors or activators | hit rate 6.9% among 360,000 | P08659 | purified FLuc, Km substrates, luminescence inhibition | AID 588342 | Potency, µM (series often up to 57.5 µM), for inactives: at the highest dose activity change, negative = inhibition, actives largely listed as inhibitors;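 also: plate controls were vehicle for no effect and reference inhibitor for full effect; nearly all actives have a fitted effect of over 55% in size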
Target sequence (P08659 whole entry, looked up): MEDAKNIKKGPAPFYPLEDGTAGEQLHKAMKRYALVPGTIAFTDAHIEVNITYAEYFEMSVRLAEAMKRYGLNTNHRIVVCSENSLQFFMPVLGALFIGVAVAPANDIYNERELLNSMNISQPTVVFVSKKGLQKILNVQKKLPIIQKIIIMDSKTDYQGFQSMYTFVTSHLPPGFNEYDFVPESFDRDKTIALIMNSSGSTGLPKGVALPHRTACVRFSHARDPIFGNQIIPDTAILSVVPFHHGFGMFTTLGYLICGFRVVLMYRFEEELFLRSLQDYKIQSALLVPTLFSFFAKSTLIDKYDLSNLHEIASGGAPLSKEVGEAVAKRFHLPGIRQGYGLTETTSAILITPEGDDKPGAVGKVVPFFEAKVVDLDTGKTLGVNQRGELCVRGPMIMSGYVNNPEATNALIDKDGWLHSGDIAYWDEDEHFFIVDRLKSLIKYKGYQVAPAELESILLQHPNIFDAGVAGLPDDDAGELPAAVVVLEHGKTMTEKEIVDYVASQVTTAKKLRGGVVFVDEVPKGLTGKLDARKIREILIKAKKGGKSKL
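Biochemical qHTS of compounds, final roughly 60 µM downward over six points, against 10 nM purified firefly luciferase using Km concentrations of substrates (10 uM D-luciferin, 10 uM ATP) in Tris acetate pH 7.5 buffer; luminescence output.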
ELG1 genotoxic – induces genotoxicity in HEK293T cells with luciferase-tagged ELG1 | HEK293T ELG1-luciferase reporter, luminescence, 16 h | hit rate 1.3% among 330,000 | Potency, µM (highest dose often 46 µM), for the others: top-dose activity change, positive = activation, usual class: activators; also: % of control where 0% means no effect; nearly all actives have a fitted effect of over 60% in size
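DMSO vehicle served as control against compound-treated ELG1-luciferase HEK293T cells; exposure lasted 16 hr at 37 °C and 5% CO2, followed by ONE-Glo luminescence detection after 30 min.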
SMN2 splice up – enhancers of SMN2 splice variant expression; Potency, µM (doses to about 46.1 µM), without a hit: top-dose activity change, positive = activation, usual class: activators; hit rate 2.8% among 210,000; AID 1458; HEK293 SMN2-luciferase splicing reporter, luminescence, 30-36 h; also: % of control where 0% means no effect; nearly all actives have a fitted effect of over 55% in size
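HEK293 cells carry an SMN2 […]–luciferase reporter in which exon 7 inclusion puts luciferase in frame. Cells were plated 10-12 h before compound addition, then incubated 30-36 h at 37C. ONE-Glo luminescence was read; sodium butyrate at 4.5 mM final served as control.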
ELG1 repair inh – ELG1-dependent DNA repair inhibition. HEK293T ELG1-luciferase reporter, luminescence, 16 h; DNA damage induced by 5-fluorouridine. Potency, µM (highest dose often 46.1 µM), for the others: at the top dose activity change, negative = inhibition, most hits filed as inhibitors. hit rate 2.3% among 330,000; also: % is scaled to controls: 0 for no effect and ±100 for the full control effect; nearly all actives have a fitted effect of over 55% in size
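In this reporter screen, reduction of luminescence relative to DMSO vehicle indicated activity. Compounds and 5-fluorouridine were added together to 2,000 cells per well, incubated for 16 hr at 37 °C, then developed with ONE-Glo.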
NPC1 promoter act – activators of NPC1 promoter | hit rate 2.4% among 320,000 | Huh7 NPC1 promoter luciferase reporter, 24 h | Potency, µM (doses to about 9.22 µM), inactives show at the highest dose activation, usual class: activators; also: % of control where 0% means no effect; nearly all actives have a fitted effect of over 60% in size
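In 1536-well qHTS, Huh7 cells harboring an NPC1 promoter–luciferase construct received compound for 24 h; activation was quantified by luminescence following luciferase reagent addition.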
* marks the source's active call; other numbers are inactive results; ! = not active in a repeat; [ ] = another dose, or the depositor's remark. Calls follow the shape of the dose curve; as a rule, active = well fitted curve in the direction sought with a large enough effect; inconclusive = small, poorly fitted or top-dose-only effect, or another doubt; inactive = no such curve, though single readings can be large; an effect the other way counts as inactive or inconclusive. Potency is read from the fitted curve at half-maximal effect.

For O=C(Nc1ccccc1)c1ccc(-c2ccc(F)cc2)s1 the results were Rab9 prom act inconclusive, FLuc modulator inconclusive, ELG1 genotoxic 7.3µM*, SMN2 splice up inconclusive, ELG1 repair inh inconclusive and NPC1 promoter act inconclusive.
For CCc1nn2c(-c3ccccc3OC)ccnc2c1-c1ccccc1 the results were FLuc modulator -16.4% and SMN2 splice up -25.7%.
Cc1nn(CC(=O)NC2CCCCC2)c(=O)c2cc3cc(F)ccc3n12 was read as FLuc modulator -0.7% and SMN2 splice up -1.6%.
Screening CC(C)OC(=O)c1ccc(COC(=O)c2cnccn2)cc1 returned Rab9 prom act 0.1%, FLuc modulator 7.57µM*, ELG1 genotoxic 2.1%, SMN2 splice up -7.5%, ELG1 repair inh -15.2% and NPC1 promoter act 0.6%.
Cc1ccc(CCNC(=O)c2cn(C)c3ccc(S(=O)(=O)N4CCC(C)CC4)cc3c2=O)cc1 was read as FLuc modulator 4.2% and SMN2 splice up 3.4%.
`CNS(=O)(=O)c1cccc(C(=O)OCC(=O)c2cc(C)n(CC3CCCO3)c2C)c1` (stereo not drawn) gave Rab9 prom act 2.82µM*, FLuc modulator 1.35µM*, ELG1 genotoxic inconclusive, ELG1 repair inh inconclusive and NPC1 promoter act 2.51µM*.
`CC(C)=CCC1=C(O)c2ccccc2C(=O)C1=O` gave SMN2 splice up 3.98µM*.
Cc1nc(NC(=O)c2cc3ccccc3o2)sc1C was read as Rab9 prom act inconclusive, FLuc modulator 1.07µM*, ELG1 genotoxic 0.651µM*, ELG1 repair inh inconclusive and NPC1 promoter act -4.5%.
`COc1ccc2c(Cl)c(C(=O)NCC3CCCO3)sc2c1Cl` (stereo not drawn) gave Rab9 prom act 22.4%, FLuc modulator -8.9%, ELG1 genotoxic 2.0%, ELG1 repair inh inconclusive and NPC1 promoter act 4.0%.
`CCC(=O)Nc1cccc(-c2ccc(N3CCN(C)CC3)nn2)c1` gave Rab9 prom act inconclusive, FLuc modulator 6.75µM*, ELG1 genotoxic inconclusive, ELG1 repair inh inconclusive and NPC1 promoter act 2.51µM*.
Screening CC(C)OC(=O)c1c(NC(=O)c2cccs2)sc2c1CCCC2 returned Rab9 prom act 5.2%, FLuc modulator -1.1%, ELG1 genotoxic -6.7%, SMN2 splice up -4.2%, ELG1 repair inh 1.4% and NPC1 promoter act 2.9%.
CCc1ccc2c(Cl)c(C(=O)N/N=C/c3c[nH]c4ccccc34)sc2c1 was read as Rab9 prom act 3.7%, FLuc modulator 19µM*, ELG1 genotoxic -1.1%, SMN2 splice up -13.3%, ELG1 repair inh 13.6% and NPC1 promoter act 2.6%.
`CCN(CC)C(=O)Cn1c(=O)n(CC2CCC(C(=O)NC)CC2)c(=O)c2sccc21` (stereo not drawn) gave FLuc modulator 1.3%.
`O=C(Nc1ccccc1[N+](=O)[O-])c1csnn1` gave FLuc modulator -11.2%.
For CCc1ccc(NC(=O)CC2C(=O)N(c3cccc(C)c3)C(=O)N2Cc2cccc(OC)c2)cc1 (stereo not drawn) the results were FLuc modulator -11.5%.
For CCOC(=O)N1CCc2c(sc(NCc3ccc(OCC)cc3)c2C(=O)Nc2ccc(OC)cc2OC)C1 the results were FLuc modulator 15.1µM*.
CCCCN(C)c1nnc(NC(=O)Nc2cccc(C(C)=O)c2)s1 was read as FLuc modulator -9.4%.
For O=C1c2[nH]nc(-c3ccccc3O)c2C(c2cccc(OCc3ccccc3)c2)N1CCCO (stereo not drawn) the results were FLuc modulator -0.7% and SMN2 splice up -3.0%.
`Cc1ccc(/C=N/NC(=O)c2cccnc2)s1` gave Rab9 prom act 12.2%, FLuc modulator inconclusive, ELG1 genotoxic 11.5%, ELG1 repair inh 11.2% and NPC1 promoter act 12.9%.
`COc1ccc(N2CCN(C(CNC(=O)C(=O)NCc3ccc(F)cc3)c3cccnc3)CC2)cc1` (stereo not drawn) gave FLuc modulator -1.9%.
For CC(C)[C@H](NC(=O)c1ccccc1)C(=O)OCC(=O)NCCc1ccc(F)cc1 the results were Rab9 prom act 1.3%, FLuc modulator -1.1%, ELG1 genotoxic 0.1%, SMN2 splice up 0.9%, ELG1 repair inh 5.5% and NPC1 promoter act -1.1%.
For CCOC(=O)CC(=O)CSc1ncnc2c1cnn2-c1ccccc1 the results were Rab9 prom act inconclusive, FLuc modulator 23.9µM*, ELG1 genotoxic inconclusive, SMN2 splice up 8.6%, ELG1 repair inh inconclusive and NPC1 promoter act inconclusive.
CCc1nc2ccc(C(=O)NCCc3ccc(OC)cc3OC)cc2nc1CC was read as FLuc modulator -16.6%.
`Cc1ccc(-c2nn(-c3ccccc3)cc2C(=O)NCC2CCCO2)cc1` (stereo not drawn) gave Rab9 prom act -0.1%, FLuc modulator 13.5µM*, ELG1 genotoxic -2.9%, ELG1 repair inh -0.1% and NPC1 promoter act 0.0%.
For Cc1[nH]n(-c2ccccc2)c(=O)c1C=Nc1ccc(S(=O)(=O)Nc2nccs2)cc1 the results were Rab9 prom act 0.6%, FLuc modulator 2.1%, ELG1 genotoxic -7.7%, SMN2 splice up -17.1%, ELG1 repair inh -6.0% and NPC1 promoter act -1.5%.
For CS(=O)(=O)c1ccc2nc(NC(=O)c3cc(-c4ccccc4)nn3-c3ccccc3)sc2c1 the results were Rab9 prom act -1.6%, FLuc modulator -6.9%, ELG1 genotoxic -5.3%, SMN2 splice up -27.4%, ELG1 repair inh 7.31µM* and NPC1 promoter act -3.4%.
For COc1ccc(N=Cc2nc(-c3ccco3)oc2O)cc1 the results were Rab9 prom act -0.2%, FLuc modulator 8.49µM*, ELG1 genotoxic 10.6%, SMN2 splice up 21.9%, ELG1 repair inh inconclusive and NPC1 promoter act 1.6%.
`CCOC(=O)COc1cc(C)c(Cl)cc1C(=O)c1ccn2nc(-c3ccc(OC)cc3)cc2n1` gave FLuc modulator inconclusive and SMN2 splice up 2.8%.
For COCCCn1c(C(=O)NC2CCCCC2C)cc2c(=O)n3cccc(C)c3nc21 (stereo not drawn) the results were Rab9 prom act -3.3%, FLuc modulator 2.8%, ELG1 genotoxic -11.3%, ELG1 repair inh 13µM* and NPC1 promoter act -3.3%.
Screening Cc1ccc(Cl)cc1S(=O)(=O)N1CCC(C(=O)NC2CCN(Cc3ccccc3)CC2)CC1 returned Rab9 prom act -24.5%, FLuc modulator 3.8%, ELG1 genotoxic -10.7%, ELG1 repair inh 5.17µM* and NPC1 promoter act -19.1%.
